In PubChem BioAssay (NCI):
The panel holds about 83,000 compounds, 20% with a hit somewhere; the sample as a whole holds those more often.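 Growth was measured after 48 h exposure to one concentration of compound in 96-well plates. Values under 10 count as active.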 Unmarked numbers belong to inactive results. Calls of active or inactive are those of the source.

Key:
Assay in all cases: NCI-60 one-dose screen, 48 h (100 = growth as untreated, 0 = no growth, -100 = all killed)
Conditions in all cases: 10 µM unless noted
SK-MEL-2 melanoma = system: SK-MEL-2 melanoma
EKVX NSCLC = system: EKVX NSCLC
SN12C renal = system: SN12C renal
UO-31 renal = system: UO-31 renal
TK-10 renal = system: TK-10 renal
ACHN renal = system: ACHN renal
A498 renal = system: A498 renal
CCRF-CEM leukemia = system: CCRF-CEM leukemia
MOLT-4 leukemia = system: MOLT-4 leukemia
SR leukemia = system: SR leukemia
RPMI-8226 leukemia = system: RPMI-8226 leukemia
OVCAR-8 ovarian = system: OVCAR-8 ovarian
OVCAR-5 ovarian = system: OVCAR-5 ovarian
OVCAR-4 ovarian = system: OVCAR-4 ovarian
SK-OV-3 ovarian = system: SK-OV-3 ovarian
IGROV1 ovarian = system: IGROV1 ovarian
OVCAR-3 ovarian = system: OVCAR-3 ovarian
HS 578T breast = system: HS 578T breast
NCI/ADR-RES ovarian = system: NCI/ADR-RES ovarian
T-47D breast = system: T-47D breast

SMILES | growth (SK-MEL-2 melanoma) | growth (EKVX NSCLC) | growth (SN12C renal) | growth (UO-31 renal) | growth (TK-10 renal) | growth (ACHN renal) | growth (A498 renal) | growth (CCRF-CEM leukemia) | growth (MOLT-4 leukemia) | growth (SR leukemia) | growth (RPMI-8226 leukemia) | growth (OVCAR-8 ovarian) | growth (OVCAR-5 ovarian) | growth (OVCAR-4 ovarian) | growth (SK-OV-3 ovarian) | growth (IGROV1 ovarian) | growth (OVCAR-3 ovarian) | growth (HS 578T breast) | growth (NCI/ADR-RES ovarian) | growth (T-47D breast)
CCOc1ccccc1C(=O)/C=C/c1cc2ccccc2[nH]c1=O | 4.96% (active) | -1.6% (active) | -20.9% (active) | -97.7% (active) | 15% | -5.01% (active) | -14.7% (active) | -0.719% (active) | 5.16% (active) | 4% (active) | -12.1% (active) | 7.43% (active) | 5.93% (active) | 32.3% | 18.8% | 1.32% (active) | -30.7% (active) | 60.1% | -4.24% (active) | 4.65% (active)
O=C(O)c1cn(C2CC2)c2cc(N3CCN(Cc4nnc(Nc5ccccc5)o4)CC3)c(F)cc2c1=O | 101% | 103% | 109% | 92.5% | 112% | 103% | 92.2% | 92% | 98.5% | 97.7% | 106% | 108% | 94% | 101% | 108% | 95.9% | 101% | 98% | 107% | 85.4%
NS(=O)(=O)c1ccc(C2C3=C(CCCC3=O)OC3=C2C(=O)c2ccccc2C3=O)cc1 (stereo not given) | -74% (active) | -55.4% (active) | -52.7% (active) | -21.6% (active) | -92.6% (active) | -78.9% (active) | -68.9% (active) | -10.5% (active) | -54.6% (active) | -19.9% (active) | -35.8% (active) | -14.5% (active) | -53.1% (active) | -96.6% (active) | -23.9% (active) | -52.3% (active) | -66.1% (active) | -5.38% (active) | 56.9% | -50.7% (active)
Cn1c2c(c3ccc(-c4ccn[nH]4)cc3c1=O)C(=O)c1ccccc1-2 | 118% | 20.2% | 7.3% (active) | 19.2% | 71.6% | -8.82% (active) | 60% | 2.31% (active) | -1.45% (active) | 1.32% (active) | -11.6% (active) | 29.4% | 86% | 74% | 74.2% | 45.6% | 60.3% | 85.8% | 53.2% | 32.2%
COc1ccc(C2=NN(c3ccc(S(N)(=O)=O)cc3)C(c3ccc(Cl)cc3)C2)c(O)c1 (stereo not given) | 87.9% | 56% | 73% | 60.3% | 53.7% | 65% | 47.2% | 26.8% | 32.5% | 16.1% | 4.28% (active) | 54.6% | 78.3% | 50.5% | 85.3% | 50.1% | 58.6% | 70.5% | 52.5% | 33.8%
CN(CCC#N)C(=O)Nc1ccccc1 | 98.7% | 105% | 111% | 87.3% | 84.1% | 110% | 90.4% | 111% | 99.7% | 96.5% | 107% | 102% | 111% | 104% | 100% | 106% | 108% | 105% | 102% | 97.2%
CC1CCN(CCCCCOc2ccc3oc4ccccc4c(=O)c3c2)CC1 | 102% | 89% | 69.3% | 63.1% | 71.4% | 95.3% | 74.4% | 77.1% | 53.2% | 47.5% | 60.1% | 81% | 88.4% | 77.3% | 93.9% | 68.9% | 87.6% | 70.3% | 78.3% | 67.6%
COc1cc(NCC(=O)Nc2cc(Nc3ccc(C)cc3)ncn2)c(Cl)c(OC)c1Cl | 103% | 82.1% | 88.1% | 62.1% | 121% | 92.6% | 84.9% | 81.8% | 60.8% | 78.9% | 82.9% | 88.4% | 92.3% | 78.5% | 81.9% | 82.5% | 84.3% | 83.5% | 91.3% | 70.6%
C=C(C)[C@@H]1CC[C@]2(C(=O)O)CC[C@]3(C)[C@H](CC[C@@H]4[C@@]5(C)C[C@@H](CC#Cc6ccc(Cl)cc6)C(=O)C(C)(C)[C@@H]5CC[C@]43C)[C@@H]12 | -18.9% (active) | 40% | 27.8% | 60.5% | 59.7% | 48.2% | -15.1% (active) | 27.9% | 26.7% | 49.9% | 22.5% | 48.1% | 70.9% | 29.1% | 61.5% | 70.1% | 46.6% | 55.3% | 71.7% | 39.4%
CCOC(=O)C1CCN(S(=O)(=O)/N=C2/NC(=O)NC2=C(Cl)Cl)CC1 | -23.4% (active) | 67.4% | -35.1% (active) | 8.22% (active) | 33.1% | 14.2% | 23.9% | -53.4% (active) | -20.8% (active) | -11.4% (active) | 6.17% (active) | 21.4% | 64% | 80% | 70.9% | -54.4% (active) | -81.2% (active) | 24.1% | 68.6% | 55%
COc1cc(NC(=O)Nc2cnc(Nc3ccc(N4CCOCC4)cc3)nc2Oc2ccc(F)cc2)cc(OC)c1 | 101% | 108% | 61.8% | 93% | 116% | 99.9% | 102% | 92.9% | 77.2% | 66.2% | 81.3% | 73.4% | 113% | 60% | 102% | 94.2% | 97.8% | 85.7% | 95.4% | 53.5%
CNC(=O)c1cc(Oc2ccc3c(c2)sc2nc(-c4ccc(NC(C)=O)cc4)cn23)ccn1 | 45.2% | 54.7% | 52% | 43.9% | 61.4% | 52% | -6.27% (active) | 78.8% | 72.7% | 25.7% | 60.3% | 73% | 90% | 83.5% | 34% | 69.2% | 75% | 43.4% | 52.1% | 16.9%
COc1cc(NC(=O)COc2cc(C)nc3ccc(OC)cc23)cc(OC)c1 | 92.2% | 91.5% | 88.9% | 69.8% | 96.5% | 82% | 63.7% | 82% | 89.9% | -8.57% (active) | 81.3% | 93.6% | 107% | 99% | 96.3% | 104% | 98.9% | 95.1% | 86.6% | 95.8%
C=C(C)[C@@H]1CC[C@]2(C(=O)N3CCN(C)CC3)CC[C@]3(C)[C@H](CC[C@@H]4[C@@]5(C)C/C(=C/c6ccco6)C(=O)C(C)(C)[C@@H]5CC[C@]43C)[C@@H]12 | 83.7% | 68.2% | 64.9% | 60.5% | 98.8% | 74.7% | 97.5% | 50.1% | 28.6% | -21.9% (active) | 33.7% | 70.7% | 83.2% | 71.7% | 71.3% | 90.1% | 88.1% | 66.4% | 69.8% | 72.7%
COc1cc2c(cc1OCCCOc1cc3c(cc1OC)C(=O)N1CC(F)(F)C[C@H]1C=N3)N=C[C@@H]1CC(F)(F)CN1C2=O | 34.7% | 49.2% | 35.8% | 30% | 11.3% | 24.7% | -66.6% (active) | -33.1% (active) | -8.82% (active) | -12.1% (active) | -30.7% (active) | 17.8% | 14.2% | 35.2% | 46.2% | 0.757% (active) | 22.8% | -8.37% (active) | 76.9% | 27.7%
